Compound activity (PubChem)
This is a sample that favours compounds with a hit; in the whole collection about 19% have one here.
DT40 TDP1 CPT = growth inhibition of DT40 Tdp1-/-;hTDP1 cells with camptothecin (screen for TDP1 inhibitors); Potency, µM (titrated, usually from 46.2 µM), for the others: top-dose activity change, negative = growth inhibition, usual class: inhibitors; 12% of 420,000 active; chicken DT40 Tdp1-/-;hTDP1 cells + 20 nM CPT, ATP luminescence, 48 h; AID 686979; note: nearly all actives have a fitted effect of over 55% in size
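Cell growth measured by CellTiter-Glo luminescence after a minimum 48 h, 37 C compound exposure with 20 nM CPT in Tdp1-knockout DT40 cells stably expressing hTDP1, seeded 400/well; qHTS titration format.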
TDP1 cell noCPT = qHTS for Inhibitors of human tyrosyl-DNA phosphodiesterase 1 (TDP1): qHTS in cells in absence of CPT; 15% of 420,000 active; DT40 Tdp1-/- hTDP1 cells, no CPT, ATP luminescence, 48 h; AID 686978, 2013; Potency, µM (titrated, usually from 46.2 µM), without a hit: top-dose activity change, negative = growth inhibition, usual class: inhibitors; note: nearly all actives have a fitted effect of over 55% in size
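Chicken DT40 Tdp1-/- cells stably complemented with human TDP1 were seeded at 400 cells/well with DMSO in place of 20 nM camptothecin. After compound pinning, cells grew at least 48 hr at 37 °C; viability read by CellTiter-Glo luminescence.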
KB-V1 MDR tox = kills drug-selected multidrug resistant KB-V1 cells | KB-V1 MDR cells viability, CellTiter-Glo, 72 h | AID 1347076 | 3.4% of 400,000 active | Potency, µM (top dose mostly 46.1 µM), usual class: cytotoxic; note: nearly all actives have a fitted effect of over 60% in size
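qHTS viability screen in drug-selected KB-V1 MDR cells: 72 h compound treatment at 37 degrees C, ATP luminescence end point.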
HT1080 IDH1KD tx = toxicity to HT-1080 IDH1 knockdown cells (counter line); HT-1080 IDH1 knockdown viability, ATP luminescence, 48 h; Potency, µM (series often up to 46.1 µM), inactives show at the top dose activity, negative = toxicity, usual class: cytotoxic; 2% of 360,000 active; AID 686971;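 note: 0% = DMSO wells and -100% = cell-free medium wells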
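Luminescent ATP read-out (CellTiter-Glo, 10 min at room temperature) after 48 h compound exposure at 37 °C gave viability of IDH1-knockdown HT-1080 cells. Activity was normalised to DMSO and cell-free wells, then fitted as concentration-response curves.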
KB-3-1 tox = kills parental KB-3-1 adenocarcinoma cells; 1.4% of 400,000 active; AID 1347075; KB-3-1 viability, CellTiter-Glo ATP luminescence, 72 h; Potency, µM (series often up to 46.1 µM), usual class: cytotoxic; note: nearly all actives have a fitted effect of over 60% in size
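Cells are dispensed, compounds pinned in, plates held at 37 °C for 72 h, then CellTiter-Glo is added and luminescence read after 10 minutes. Cell line: parental KB-3-1 in phenol-red-free DMEM, 10% FBS.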
HT1080NT lethal = kills 2HG-producing HT-1080-NT fibrosarcoma cells. HT-1080-NT fibrosarcoma viability, CellTiter-Glo ATP luminescence, 48 h. Potency, µM (doses to about 46.1 µM), for the others: at the highest dose activity, negative = less viability, actives largely listed as cytotoxic. 1.6% of 360,000 active. AID 686970;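 note: NT is the 2HG producing partner of a matched IDH1 knockdown line; 0% = DMSO-treated cells and -100% = media-only wells without cells; nearly all actives have a fitted effect of over 55% in size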
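A 48-hour cytotoxicity screen used HT-1080-NT cells plated 2 hours before compound delivery. ATP-based CellTiter-Glo luminescence measured viability, normalized to DMSO and no-cell controls.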
The depositor's hits bear a star; i = inactive; ? = inconclusive; nt = no result shown; [ ] = dose if it differs, or a comment. Calls come from the whole dose curve; as a rule, active = well fitted curve in the direction sought with a large enough effect; inconclusive = small, poorly fitted or top-dose-only effect, or another doubt; inactive = no such curve, though single readings can be large; an effect the other way counts as inactive or inconclusive. Unless noted, % is set by controls: 0 for no effect and ±100 for the full control effect; potency is the fitted concentration of half-maximal effect.

SMILES	DT40 TDP1 CPT	TDP1 cell noCPT	KB-V1 MDR tox	HT1080 IDH1KD tx	KB-3-1 tox	HT1080NT lethal
CCCCNC(=O)c1nc(C2CCNCC2)oc1-c1cccc(C(F)(F)F)c1	?	?	i	?	i	?
CCOCCCNC(=O)C(c1ccc(C)cc1)N(Cc1ccc2c(c1)OCO2)C(=O)c1ccc(NC(C)=O)cc1 (stereo not drawn)	14.6µM*	?	i	nt	i	nt
NCCCC[C@H]1CN=C(N)N1CCCCC1CCCCC1	?	?	i	-7.2%	i	14.7%
Cn1cnc([N+](=O)[O-])c1S(=O)(=O)c1ccc(Cl)cc1	1.16µM*	2.91µM*	i	6.51µM*	i	9.2µM*
CC(=O)Nc1cc(-c2ccc(C(=O)N3CCOCC3)cc2)cn2c(-c3cccc(C(F)(F)F)c3)cnc12	?	14.6µM*	i	1.1%	i	-3.2%
Cc1ccc(C2c3cccn3CCN2S(=O)(=O)c2ccc([N+](=O)[O-])cc2)cc1 (stereo not drawn)	?	18.4µM*	i	nt	i	nt
O=[N+]([O-])c1cc(-c2nc(-c3ccccc3)no2)ccc1N1CCCCC1	-17.0%	?	i	nt	i	nt
CC(=O)N1CCN(S(=O)(=O)c2cccc(C(=O)OCc3ccc(F)cc3)c2)CC1	?	18.4µM*	i	-11.3%	i	-12.9%
CCCCC1C(=O)NN(c2ccccc2)C1=O (stereo not drawn)	18.8%	-6.1%	i	4.61µM*	?	1.84µM*
Cc1cc(C(=O)COC(=O)c2ccc(Cl)c(S(N)(=O)=O)c2)c(C)n1C1CC1	?	?	i	2.6%	i	0.4%
O=C(CC1N=C2c3ccccc3N=C(SCc3ccc(Cl)cc3)N2C1=O)NC1CCCCC1 (stereo not drawn)	?	?	i	nt	i	nt
Cc1ccccc1NC(=O)N1CCC(CN2CCCC2)CC1	10.3%	1.4%	nt	nt	nt	nt
Cc1ccc(S(=O)(=O)N2CCN(C(=O)n3ccnc3)CC2)cc1	0.651µM*	11.6µM*	i	1.7%	i	-4.3%[9.24 µM]
CCCCCCCCCCCCCC[n+]1ccc(C)cc1	0.422µM*	0.376µM*	nt	nt	nt	nt
COc1ccc(NC(=O)C2Cc3c(-c4cccc(F)c4)ccnc3O2)cn1 (stereo not drawn)	?	16.4µM*	?	-28.6%	?	-11.4%
COc1ccc(C(=O)N2CCN(c3cccc(Cl)c3)CC2)cc1	?	16.4µM*	20.6µM*	10.9%	i	-8.1%
CN(C)c1ccc(-c2cc3ccccc3c(=O)o2)cc1	4.3%	-29.4%	i	6.2%	i	9.3%
COc1ccc(N2CCN(C(=O)c3ccc(-n4nc(C)cc4C)cc3)CC2)cc1	?	?	16.4µM*	4.0%	i	2.4%
Cn1nnnc1SCCNCc1ccccc1OCc1ccccc1Cl	?	13µM*	?	-15.5%	i	?
COc1ccc(CC(=O)NCC(c2ccc(N(C)C)cc2)N2CCOCC2)cc1 (stereo not drawn)	?	?	i	nt	i	nt
Cc1ccc(NS(=O)(=O)c2cc(-c3n[nH]c(=O)c4ccccc34)ccc2C)cc1	7.31µM*	6.51µM*	20.6µM*	14.6µM*	11.6µM*	18.4µM*
CC1=C(C(=O)N2CCOCC2)CC(CC(=O)NCCCCc2ccccc2)C(=O)N1Cc1ccc(C(C)(C)C)cc1 (stereo not drawn)	23.1µM*	16.4µM*	i	-20.6%	i	15.8%
O=C(Nc1ccc(Cl)cc1)c1ccc2sc([C@@H]3O[C@H](CO)[C@@H](O)[C@H]3O)nc2c1	?	?	i	?	i	-9.7%
COc1ccccc1NC(=O)CCS(=O)(=O)c1cc2c3c(c1)CCN3C(=O)CC2	?	-7.9%	i	nt	i	nt
CCOC(=O)C1CCCN(CCC(=O)Nc2c(C(=O)OC)[nH]c3cc(OC)ccc23)C1 (stereo not drawn)	0.9%	-8.4%	i	1.8%	i	6.4%
SMILES	DT40 TDP1 CPT	TDP1 cell noCPT	KB-V1 MDR tox	HT1080 IDH1KD tx	KB-3-1 tox	HT1080NT lethal
COc1cc(/C=C/c2nc3ccccc3c(=O)[nH]2)cc(OC)c1OC	-25.4%	-16.4%	i	?	2.91µM*	?
CN(Cc1ccccc1)Cc1cc(=O)oc2ccc3ccccc3c12	?	18.4µM*	i	-11.6%	i	0.4%
Cc1nc2ccc(C(=O)Nc3ccc4nc[nH]c4c3)cc2[nH]1	21.4%	-0.7%	i	11.3%	i	17.0%
CCC(=O)Nc1ccccc1-c1nc2ccccc2n(C(C)C(=O)Nc2cccc(Cl)c2C)c1=O (stereo not drawn)	?	?	i	nt	?	nt
COc1ccc(N2CCN(C(=O)CSc3nnc(-c4cc5ccccc5cc4O)n3C)CC2)cc1	23.1µM*	18.4µM*	2.31µM*	?	18.4µM*	?
O=C(c1ccccc1[N+](=O)[O-])N1CC2C3C=CC(C3)C2C1 (stereo not drawn)	10.6%	-29.4%	?	3.8%	i	7.2%
CCOC(=O)N1CCN(C(=O)c2ccc3c(c2)NC(=O)/C(=C\c2cccc(C)c2)S3)CC1	?	13µM*	?	0.7%	?	-4.1%
O=C(Nc1c(C(=O)N2CCN(c3ccccc3)CC2)oc2ccccc12)c1ccccc1F	?	?	?	nt	i	nt
Cc1ccc(NC(=O)N2CCC(NC(=O)c3cccc(F)c3)CC2)cc1	-2.8%	-13.2%	i	17.2%	i	0.1%
O=C(Nc1ccc(F)cc1F)c1cc(CN2CCOCC2)on1	8.5%	6.5%	i	nt	i	nt
Cc1ccc(C2(C)NC(=O)N(CC(=O)Nc3ccc(S(=O)(=O)Nc4nccs4)cc3)C2=O)cc1 (stereo not drawn)	14.5%	4.0%	i	2.6%	i	1.9%
CC(C)Oc1ccc(Cn2c(=O)sc3ccccc32)cc1	-3.2%	-23.1%	i	0.6%	i	-0.9%
CCCn1c(/C=C/c2ccco2)nc2ccccc21	16.4µM*	?	?	-0.8%	i	5.8%
O=C(O)c1ccc(NC2=C/C(=N/S(=O)(=O)c3cccs3)c3ccccc3C2=O)cc1	9.2µM*	6.51µM*	?	?	?	?
Cc1ccc(Cn2c(SC(C)C(N)=O)nc3ccccc3c2=O)cc1 (stereo not drawn)	-7.3%	?	i	-12.2%	i	-2.8%
N#CC(c1nc2ccccc2nc1N1CCCC1)S(=O)(=O)c1ccccc1 (stereo not drawn)	-0.9%	-24.2%	20.6µM*	12.8%	?	5.1%
O=C(CC1SC(N2CCCC2)=NC1=O)Nc1ccc(C(=O)Nc2ncccc2O)cc1 (stereo not drawn)	14.6µM*	10.3µM*	i	?	?	-27.3%
COc1cc(OC)c(/C=C/c2ccc3ccccc3[n+]2[O-])c(OC)c1	?	?	i	nt	i	nt
CN(C(=O)c1ccc(NC(=O)Cc2cccc(NC(=O)C3CCN(C(=O)C4CCCCC4)CC3)c2)cc1)C1CCCC1	-24.5%	-21.8%	i	-6.2%	i	-3.4%
Cc1cccc(CCNC(=O)c2cc(S(=O)(=O)N3CCCCC3)c[nH]2)c1	18.4µM*	?	i	-1.1%	i	13.2%
COc1cccc(C2c3c(oc4ccccc4c3=O)C(=O)N2CCCN2CCOCC2)c1 (stereo not drawn)	?	-28.0%	i	-2.0%	i	-5.4%
COc1ccc(-c2c(Sc3ccccc3)c3cc(-c4ccc5c(c4)OCO5)ccc3n2C)cc1	-9.7%	?	i	5.5%	i	13.1%
Cc1ccc(OCCNC(=O)c2cccc(S(=O)(=O)NCc3ccccc3)c2)cc1	4.11µM*	4.61µM*	8.2µM*	7.31µM*	4.61µM*	?
